For orientation: inhibition means the change of the read-out against control, counted positive when it falls.

In all, about 290,000 compounds went through this assay and about 27,000 (9.3%) were called active. The entries come from a sample that favours actives as a whole. Values without a mark were called inactive. No stated cut-off is given here; in the data, active means inhibition mostly above about 28% (no sharp cut-off); inactive means mostly below about 43%.

This note sets out measurements from PubChem BioAssay AID2315 (National Center for Advancing Translational Sciences (NCATS), 2010).

This test can be described thus: A qHTS for Small Molecule Inhibitors of Shiga Toxin. Further: 0% is about no effect. As to conditions: Vero cells, Shiga toxin protein synthesis inhibition reporter; at 38.7 µM, active compounds read high. (In general: In qHTS, concentration-response curves come from the screen itself.)
As for `O=C(CCn1nnc2ccccc21)OCC(=O)c1ccc([N+](=O)[O-])cc1`, the inhibition was -9.08%. With `CC(=O)O[C@H]1c2ccccc2-c2ccccc2[C@@H]1OC(C)=O`, the inhibition was -4.45%. Turning to `CN(C(=O)CN1C(=O)/C(=C/c2ccc(Cl)cc2)SC1=S)C1CCS(=O)(=O)C1` (stereo unspecified), the inhibition is -7.14%.

On to `Cc1ccc(C)c(OCc2cc(C(=O)N3CCN(c4cnccn4)CC3)no2)c1`, for which the inhibition was -3.53%.

As to `O=C(Oc1ccc(F)cc1)N1CCOCC1`, the inhibition is -2.55%. As to `CCOc1ccc(CN2CCNC(=O)C2CC(=O)NCCCC2CCCC2)cc1` (stereo unspecified), the inhibition was 19% (active).

On to `O=C(N/N=C\c1ccc(-c2ccc(Cl)c(Cl)c2)o1)C(=O)N1CCCC1`, for which the inhibition was -9.82%. For `O=C(c1ccccc1)c1ccc(C(=O)N2CCN(c3ccccc3)CC2)cc1`, the inhibition is 30.8%. Consider `C/C(=N\NC(=O)Cc1ccc(Cl)cc1)c1ccccn1`, for which the inhibition is 13.2%. `C=CCN1C(=O)C(Cc2cccc(Cl)c2)S/C1=N/N=C/c1ccco1` (stereo unspecified): the inhibition is -3.82%. Regarding `Cc1cc(C)n(-c2ccc(NC(=O)C3CCCCN3C(=O)c3cccs3)cc2)n1` (stereo unspecified), the inhibition was 11%. `COc1ccc(C2NC(=O)N(C)C(C)=C2[N+](=O)[O-])cc1` (stereo unspecified): the inhibition was -11.1%. The result for `CCN(CC)CCCNC(=O)c1cc2c(=O)[nH]c3ccc(C)cc3c2s1` reads -4.39%; that for `O=C(NCC1CCCO1)c1cc(-c2ccccc2)nc2ccccc12` (stereo unspecified), 15%. With `COc1ccc2nc(/N=C(\N)NC(=O)Nc3ccccc3)nc(C)c2c1`, the inhibition was 69.1%. `COc1cc(/C=C(/NC(=O)c2ccccc2)C(=O)Nc2cccc(O)c2)c([N+](=O)[O-])cc1OC`: the inhibition was -3.28%.

On to `COc1cccc(NC(=S)NCc2ccco2)c1`, for which the inhibition was -1.12%.

For `O=C(/C=C/c1ccccc1)c1ccoc1`, the inhibition was 26%. As for `O=C(/C=C/c1ccc(F)cc1)NCCNC(=O)/C=C/c1ccc(F)cc1`, the inhibition is -7.35%. For `COc1ccc(OCc2cc(C(=O)N3CCCC3)no2)c2ccccc12`, the inhibition was 147% (active). For `CN(CC(=O)NCc1ccncc1)S(=O)(=O)c1ccc(Br)cc1`, the inhibition was 9.73%. In the case of `COc1cc(CN2CCC(C(N)=O)CC2)ccc1OCc1ccccc1`, the inhibition is 50.5% (active). Turning to `Cc1ccccc1/C=C\c1nc(O)c([N+](=O)[O-])c(=O)[nH]1`, the inhibition is -14.2%. With `COc1ccc(OCc2nnc3n2N=C(c2ccccc2)C(CC(=O)O)S3)cc1` (stereo unspecified), the inhibition is -9.4%. Under `Cc1ccc(S(=O)(=O)N2CCN=C2SCc2c(F)cccc2Cl)cc1` stands -2.63%; under `CC1CCN(c2oc(-c3ccccc3F)nc2C#N)CC1`, 69.1% (active); under `COc1ccc(NC(=O)CNC(=O)Cc2ccccc2)cc1OC`, 3.87%. In the case of `CCOc1ccc(S(=O)(=O)N2CCCC(C(=O)N3CCC(C(N)=O)CC3)C2)cc1Cl` (stereo unspecified), the inhibition is 15.1%. With `CCOc1ccc2[nH]c(=O)c(CN(CCCO)S(=O)(=O)c3ccc(F)cc3)cc2c1`, the inhibition is -6.85%. In the case of `CCCCC(=O)Nc1ccccc1N1CCN(c2ccc(F)cc2)CC1`, the inhibition was -8.03%. For `COC(=O)c1cc(S(=O)(=O)NCC2CCN(Cc3ccc(Cl)cc3)CC2)cn1C`, the inhibition was -0.168%. Under `O=C(Nc1nnc(CCc2ccccc2)s1)C1CCCO1` (stereo unspecified) stands 39.5%. Consider `CC(=O)c1c(C)[nH]c(C(=O)OCC(=O)NCCC(C)C)c1C`, for which the inhibition was -4.2%. The result for `Cc1csc(=NC(=O)c2ccccc2)n1CCO` reads -11%; that for `N#C/C(=C1\CCCN1)c1nc(-c2ccccc2)cs1`, 76.5% (active).

Turning to `CC1CN(C(=O)CCC(=O)NCCCN2CCC(Cc3ccccc3)CC2)c2cc(Cl)ccc2O1` (stereo unspecified), the inhibition is -10.8%. The result for `O=C(c1ccc(CSc2ccccc2)cc1)N1CCCCCC1` reads 17.6% (active). In the case of `CSc1ncccc1C(=O)Nc1nc2ccc(F)cc2s1`, the inhibition was 138% (active). Under `CCNCc1cc2cc(C)ccc2[nH]c1=O` stands 12%; under `Cc1c(Cl)cccc1NC(=O)CCC(=O)N/N=C/c1ccco1`, 4.7%. For `Cc1ccc(N(Cc2ccc(C(=O)Nc3ccccc3C(=O)NCc3ccco3)cc2)S(C)(=O)=O)cc1C`, the inhibition was -16.6%. For the molecule `O=C(CSc1n[nH]c(=O)n1-c1ccccc1)Nc1ccccc1C(F)(F)F`, the inhibition was -2.01%.

In the case of `O=C(NCc1ccc(Cl)cc1)C1CCN(S(=O)(=O)c2cccs2)CC1`, the inhibition was 4.43%. With `O=C1/C(=C/c2cccs2)CCC1C1CCCC1` (stereo unspecified), the inhibition is 136% (active).

Turning to `C/C(=N/NC(=O)C1COc2ccccc2O1)c1ccco1` (stereo unspecified), the inhibition was 3.3%. With `COCc1cc(C)n(CC(=O)NCC2CCCO2)c(=O)c1C#N` (stereo unspecified), the inhibition was -20.7%. Consider `Cc1noc(C)c1C(=O)NCCc1ccc(S(N)(=O)=O)cc1`, for which the inhibition was 10.5%. For `O=C(c1ccc(Br)o1)N1CCN(CCOc2ccccc2)CC1`, the inhibition is -4.41%.

As for `COc1ccc(NC(=O)C/C(C)=N/NC(=O)c2cnccn2)cc1Cl`, the inhibition is 45.4% (active). `COc1ccc(Cn2c(=S)[nH]c3cc(C(=O)NCCCN4CCOCC4)ccc3c2=O)cc1`: the inhibition was 18.7%. Consider `COc1ccc(/C=C(\C#N)c2c[nH]c3ccccc23)cc1`, for which the inhibition is 68% (active).

For the molecule `O=C(NCCOc1ccccc1)c1ccccc1`, the inhibition was 42.2%. Consider `Cc1cccn2c(=O)c(C=O)c(Nc3ccc(S(N)(=O)=O)cc3)nc12`, for which the inhibition is 3.64%. On to `O=S(=O)(Cc1nnnn1-c1ccccc1)c1ccccc1`, for which the inhibition is -12.2%. On to `CN(C)S(=O)(=O)c1ccc(C(=O)NCCN=C2NS(=O)(=O)c3ccccc32)cc1`, for which the inhibition is -13.8%. The result for `NC(=O)N1CCc2ccccc21` reads -9.66%; that for `O=C(Nc1ccc(S(=O)(=O)N2CCOCC2)cc1)c1ccc2ncsc2c1`, 64.5% (active).

For the molecule `Cc1ccccc1C(=O)NC(=S)NC1CC1`, the inhibition was 24.6%. The result for `CC(C)=CCc1c(O)c(CC=C(C)C)c2occ(-c3ccc(O)cc3)c(=O)c2c1O` reads 46.6% (active). Consider `CC(=O)Nc1ccc(Oc2ccc3c(c2)C(=O)NC3=O)cc1`, for which the inhibition was -7.33%. For `Cc1cccc(N2CCN(c3ccc(C(N)=O)cc3[N+](=O)[O-])CC2)c1C`, the inhibition was 5.45%. `Cc1nc(N)nc(SCc2ccc([N+](=O)[O-])cc2)c1N`: the inhibition was -4.97%. For `Cc1ccc(C)c(NC(=O)CCC(=O)NNC(=O)c2cccs2)c1`, the inhibition is -2.76%. Regarding `CCn1ccnc1CNC(=O)CC1C(=O)NCCN1Cc1ccc(F)cc1Cl` (stereo unspecified), the inhibition is -5.69%. On to `COC(=O)[C@@H]1CCCN1C(=O)c1cc(COc2cccc3cccnc23)on1`, for which the inhibition was 18.1%. In the case of `Cc1ccc(S(=O)(=O)NCC(=O)N2CCOCCOCCOCCOCC2)cc1`, the inhibition is -2.1%.

Regarding `O=C(CSC(=S)N1CCOCC1)c1ccccc1`, the inhibition is 67.5% (active). `COc1cccc(CNC(=O)Cc2csc(Nc3nc(=S)[nH]c4ccccc34)n2)c1`: the inhibition is 1.99%.

Regarding `CCOC(=O)CNc1nc(Cl)nc(Nc2ccccc2)n1`, the inhibition is 65.7% (active). As to `Cn1c(=NC(=O)c2cnccn2)sc2ccccc21`, the inhibition was 48.7% (active).

With `CCc1nn(CCCC(=O)NCc2ccc(C)cc2)c(=O)c2cc3occc3n12`, the inhibition is 18.7%. Regarding `CCOc1ccc(N(CC(=O)Nc2cccc(OC)c2)S(C)(=O)=O)cc1`, the inhibition is 28.6%. Take `Cc1cc(OC(=O)c2ccc(OC(C)C)cc2)c([N+](=O)[O-])c(=O)[nH]1`: the inhibition is 13%. Consider `COc1ccc(CCNc2nc3ccc(C)cc3n3cnnc23)cc1OC`, for which the inhibition is 4.18%. Consider `Cc1ccc(-n2cc(CN(C)Cc3nccn3C)c(-c3cccc(C)c3)n2)cc1`, for which the inhibition is -6.37%. As for `O=C(c1cccs1)C1C(c2ccc(Br)cc2)NC(=S)NC1(O)C(F)(F)F` (stereo unspecified), the inhibition is 69.1% (active).

`CCC(CC)c1nnc(NC(=O)C2CCN(C(=O)c3ccco3)CC2)s1`: the inhibition is 4.71%. On to `Cc1cc(N2CCN(c3ccccc3)CC2)nc(N2CCOCC2)n1`, for which the inhibition was -8.49%. Regarding `COC(=O)c1[nH]c2ccc(Br)cc2c1NC(=O)Oc1ccccc1`, the inhibition is 51.9% (active). As to `N=C1C(c2nc3ccccc3s2)=C(O)CN1NC(=O)c1ccc([N+](=O)[O-])cc1`, the inhibition was 49.3% (active).

Turning to `Cc1nc(Nc2ccccc2F)c2nnn(Cc3ccccc3Cl)c2n1`, the inhibition was -8.68%. Consider `CCn1nc(C)c(CNC(=O)C2CCC(=O)N(Cc3cccc(F)c3)C2)c1C` (stereo unspecified), for which the inhibition was -13.2%. For `CCOC(=O)C1(CCOc2ccccc2)CCN(Cc2cc(OC)cc(OC)c2)CC1`, the inhibition was -16.1%. Take `O=C(NCc1cccc(CNC(=O)Nc2cccc(O)c2)c1)Nc1cccc(O)c1`: the inhibition is 17.1%. As to `Cc1cccc(NS(=O)(=O)c2cc(Cl)ccc2Cl)n1`, the inhibition was 2.75%. The result for `CSc1ccc(/C=N/NC(=O)c2cccc(Cl)c2)cc1` reads 4.92% (active). As for `COc1ccc(-c2c(NC(=O)c3ccco3)oc3ccc(Cl)cc3c2=O)cc1`, the inhibition is -2.04%. `C=CCC1=C/C(=C\c2c(N)n3nc(CC(=O)N4CCOCC4)sc3nc2=O)C=C(OC)C1=O`: the inhibition is -1.44%. With `COCCn1c(SCC(=O)N2CCCCCC2)nc2c(c1=O)SCC2`, the inhibition was -16.9%. Regarding `Cc1cc(Cl)c2oc(C(=O)N3CCC(O)(c4ccccc4)CC3)c(C)c2c1`, the inhibition was 18.3%. With `COc1ccc(C)cc1-n1nnnc1SCC(=O)c1cc(C)n(Cc2ccco2)c1C`, the inhibition is -3.11%. The result for `CN(C(=O)COc1ccccc1)c1nnc(-c2ccncc2)s1` reads 3.11%; that for `CC(C(=O)NC1CCCCC1)N1C(=O)c2cccc3cccc1c23` (stereo unspecified), -6.55%.

With `O=C(Nc1ccccc1N1CCN(C(=O)c2ccccc2)CC1)c1ccc2c(c1)OCO2`, the inhibition is -7.26%. `O=C1NC(=O)C(c2ccc(Cl)cc2)N1` (stereo unspecified): the inhibition was -0.685%.

Take `Cn1c(CCNS(=O)(=O)c2ccc(F)cc2)nnc1SCc1cccnc1`: the inhibition is 16.6%.
